# Data reported in the supplement of paper PMC8728848.
# The entries come from a sample that favours the strongest signals as a whole.
# B1: Epa23 (Candida glabrata) (protein)
# chain: MGSSHHHHHHSSGLVPRGSHMIPNPFEGTINNFPSGCSPNHGLYNRGLTMELYNYSYIHPQSIQSYFNTSTLKKMEKGQCWDPSYLDVNYPRTGYKTHNRFAKVNGIDGILDFEFNPTRSCVPSKGQLPQNYNYPLQFTLSNFTMLLYGYFKPKVTAKHTFTIFADDLLFLNFGAGNAFDCCQQQDTIDDFGNYQAYALWGSDTQQNTLTVNLDANIYYPIRMFYNNRDFKGALNMYFTTDESNTKINDFSGYLFNIPDSSEGCPAHISYETECGNVSG
# Tests used:
# Assay in all cases: glycan array binding signal (z-score within array); higher = stronger binding
# Conditions in all cases: glycan notation: IUPAC condensed, linker removed
# [1] = target: Fuc(a1-2)[GalNAc(a1-3)]Gal(b1-3)GlcNAc(b1-3)GalNAc
# Outline: (§1)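 Glycan array data were curated from 3228 arrays in the Consortium for Functional Glycomics database and kept only where the protein sequence was available. Glycan names were converted to IUPAC-condensed notation, and columns mapping to the same glycan were averaged. The binding signal is a within-array Z-score, averaged across arrays of the same protein sequence at different concentrations or buffers and across linkers. Negative Z-scores can be read as non-binding.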
# [2] = target: Fuc(a1-2)[GalNAc(a1-3)]Gal(b1-4)Glc
# Outline: as §1
# [3] = target: Fuc(a1-3)[Gal3S(b1-4)]GlcNAc6S
# Outline: as §1
# [4] = target: Gal(a1-3)Gal(b1-4)GlcNAc
# Outline: as §1
# [5] = target: Gal(a1-6)Glc
# Outline: as §1
# [6] = target: Gal(b1-3)GlcNAc(a1-6)Gal(b1-4)GlcNAc
# Outline: as §1
# [7] = target: Gal(b1-3)[Fuc(a1-4)]GlcNAc(b1-6)GalNAc
# Outline: as §1
# [8] = target: Gal(b1-4)Glc
# Outline: as §1
# [9] = target: Gal(b1-4)GlcNAc(b1-2)Man(a1-3)[Gal(b1-4)GlcNAc(b1-2)Man(a1-6)][GlcNAc(b1-4)]Man(b1-4)GlcNAc(b1-4)[Fuc(a1-6)]GlcNAc
# Outline: as §1
# [10] = target: Gal(b1-4)GlcNAc(b1-2)Man(a1-6)[GlcNAc(b1-2)Man(a1-3)]Man(b1-4)GlcNAc(b1-4)GlcNAc
# Outline: as §1
# [11] = target: Gal(b1-4)GlcNAc(b1-2)Man(a1-6)[Man(a1-3)]Man(b1-4)GlcNAc(b1-4)GlcNAc
# Outline: as §1
# [12] = target: Gal(b1-4)GlcNAc(b1-2)[Gal(b1-4)GlcNAc(b1-6)]Man(a1-6)[Gal(b1-4)GlcNAc(b1-2)Man(a1-3)]Man(b1-4)GlcNAc(b1-4)GlcNAc
# Outline: as §1
# [13] = target: Gal(b1-4)GlcNAc(b1-3)Gal(b1-4)GlcNAc
# Outline: as §1
# [14] = target: Gal(b1-4)GlcNAc(b1-3)Gal(b1-4)GlcNAc(b1-2)Man(a1-3)[Gal(b1-4)GlcNAc(b1-3)Gal(b1-4)GlcNAc(b1-2)Man(a1-6)]Man(b1-4)GlcNAc(b1-4)GlcNAc
# Outline: as §1
# [15] = target: Gal(b1-4)GlcNAc(b1-3)Gal(b1-4)GlcNAc(b1-2)[Gal(b1-4)GlcNAc(b1-3)Gal(b1-4)GlcNAc(b1-6)]Man(a1-6)[Gal(b1-4)GlcNAc(b1-3)Gal(b1-4)GlcNAc(b1-2)Man(a1-3)]Man(b1-4)GlcNAc(b1-4)[Fuc(a1-6)]GlcNAc
# Outline: as §1
# [16] = target: Gal(b1-4)GlcNAc(b1-3)Gal(b1-4)GlcNAc(b1-3)Gal(b1-4)GlcNAc(b1-2)[Gal(b1-4)GlcNAc(b1-3)Gal(b1-4)GlcNAc(b1-3)Gal(b1-4)GlcNAc(b1-6)]Man(a1-6)[Gal(b1-4)GlcNAc(b1-3)Gal(b1-4)GlcNAc(b1-3)Gal(b1-4)GlcNAc(b1-2)Man(a1-3)]Man(b1-4)GlcNAc(b1-4)[Fuc(a1-6)]GlcNAc
# Outline: as §1
# [17] = target: Gal(b1-4)GlcNAc(b1-3)Gal(b1-4)GlcNAc(b1-3)Gal(b1-4)GlcNAc(b1-3)Gal(b1-4)GlcNAc(b1-2)Man(a1-3)[Gal(b1-4)GlcNAc(b1-3)Gal(b1-4)GlcNAc(b1-3)Gal(b1-4)GlcNAc(b1-3)Gal(b1-4)GlcNAc(b1-2)Man(a1-6)]Man(b1-4)GlcNAc(b1-4)GlcNAc
# Outline: as §1
# [18] = target: Gal(b1-4)GlcNAc(b1-3)Gal(b1-4)GlcNAc(b1-3)Gal(b1-4)GlcNAc(b1-3)Gal(b1-4)GlcNAc(b1-2)[Gal(b1-4)GlcNAc(b1-3)Gal(b1-4)GlcNAc(b1-3)Gal(b1-4)GlcNAc(b1-3)Gal(b1-4)GlcNAc(b1-6)]Man(a1-6)[Gal(b1-4)GlcNAc(b1-3)Gal(b1-4)GlcNAc(b1-3)Gal(b1-4)GlcNAc(b1-3)Gal(b1-4)GlcNAc(b1-2)Man(a1-3)]Man(b1-4)GlcNAc(b1-4)[Fuc(a1-6)]GlcNAc
# Outline: as §1
# [19] = target: Gal(b1-4)GlcNAc(b1-3)Gal(b1-4)GlcNAc(b1-3)Gal(b1-4)GlcNAc(b1-3)Gal(b1-4)GlcNAc(b1-3)Gal(b1-4)GlcNAc(b1-2)Man(a1-3)[Gal(b1-4)GlcNAc(b1-3)Gal(b1-4)GlcNAc(b1-3)Gal(b1-4)GlcNAc(b1-3)Gal(b1-4)GlcNAc(b1-3)Gal(b1-4)GlcNAc(b1-2)Man(a1-6)]Man(b1-4)GlcNAc(b1-4)GlcNAc
# Outline: as §1
# [20] = target: Gal(b1-4)GlcNAc(b1-3)Gal(b1-4)GlcNAc(b1-3)Gal(b1-4)GlcNAc(b1-3)Gal(b1-4)GlcNAc(b1-3)Gal(b1-4)GlcNAc(b1-2)Man(a1-3)[Gal(b1-4)GlcNAc(b1-3)Gal(b1-4)GlcNAc(b1-3)Gal(b1-4)GlcNAc(b1-3)Gal(b1-4)GlcNAc(b1-3)Gal(b1-4)GlcNAc(b1-2)Man(a1-6)]Man(b1-4)GlcNAc(b1-4)[Fuc(a1-6)]GlcNAc
# Outline: as §1
# [21] = target: Gal(b1-4)GlcNAc(b1-3)Gal(b1-4)GlcNAc(b1-3)Gal(b1-4)GlcNAc(b1-3)Gal(b1-4)GlcNAc(b1-3)Gal(b1-4)GlcNAc(b1-2)[Gal(b1-4)GlcNAc(b1-3)Gal(b1-4)GlcNAc(b1-3)Gal(b1-4)GlcNAc(b1-3)Gal(b1-4)GlcNAc(b1-3)Gal(b1-4)GlcNAc(b1-6)]Man(a1-6)[Gal(b1-4)GlcNAc(b1-3)Gal(b1-4)GlcNAc(b1-3)Gal(b1-4)GlcNAc(b1-3)Gal(b1-4)GlcNAc(b1-3)Gal(b1-4)GlcNAc(b1-2)Man(a1-3)]Man(b1-4)GlcNAc(b1-4)[Fuc(a1-6)]GlcNAc
# Outline: as §1
# [22] = target: Gal(b1-4)GlcNAc(b1-6)Gal(b1-4)GlcNAc
# Outline: as §1
# [23] = target: Gal(b1-4)GlcNAc(b1-6)GalNAc
# Outline: as §1
# [24] = target: Gal3S4S(b1-4)GlcNAc
# Outline: as §1
# [25] = target: Gal6S(b1-4)Glc
# Outline: as §1
# [26] = target: Gal6S(b1-4)Glc6S
# Outline: as §1
# [27] = target: Gal6S(b1-4)GlcNAc
# Outline: as §1
binder,measurement,setting,value
B1,glycan array binding signal (z-score),[1],-0.229
same,glycan array binding signal (z-score),[2],-0.234
same,glycan array binding signal (z-score),[3],-0.161
same,glycan array binding signal (z-score),[4],-0.008
same,glycan array binding signal (z-score),[5],-0.007
same,glycan array binding signal (z-score),[6],-0.078
same,glycan array binding signal (z-score),[7],-0.177
same,glycan array binding signal (z-score),[8],-0.134
same,glycan array binding signal (z-score),[9],-0.232
same,glycan array binding signal (z-score),[10],-0.223
same,glycan array binding signal (z-score),[11],-0.182
same,glycan array binding signal (z-score),[12],0.12
same,glycan array binding signal (z-score),[13],0.139
same,glycan array binding signal (z-score),[14],0.484
same,glycan array binding signal (z-score),[15],2.44
same,glycan array binding signal (z-score),[16],3.33
same,glycan array binding signal (z-score),[17],2.62
same,glycan array binding signal (z-score),[18],3.79
same,glycan array binding signal (z-score),[19],3.01
same,glycan array binding signal (z-score),[20],2.83
same,glycan array binding signal (z-score),[21],4.71
same,glycan array binding signal (z-score),[22],1.43
same,glycan array binding signal (z-score),[23],0.008
same,glycan array binding signal (z-score),[24],-0.241
same,glycan array binding signal (z-score),[25],6.7
same,glycan array binding signal (z-score),[26],11.8
same,glycan array binding signal (z-score),[27],5.69
